Holding throughout (conditions): mRNA level, 48 h; actives raise or lower the signal
Read-out in assay [1]: Paternally Expressed 10 (PEG10), PEG10 (gene 23089)
In words: LTEA_HepaRG_PEG10: Life Technologies and Expression Analysis (LTEA) Assay for Paternally Expressed 10 (PEG10) using HepaRG (AID 2283520). A digest of the protocol: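 Differentiated HepaRG cells, plated 48 h then switched to serum-free induction medium, were exposed in duplicate for 48 h to eight half-log concentrations topping at 100 uM in 0.5% DMSO. PEG10 mRNA was quantified by TaqMan qRT-PCR, normalised to ACTB, GAPDH and POLR2A.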

Read-out in assay [2]: Nuclear factor NF-kappa-B p105 subunit (Homo sapiens) (UniProt P19838)
The assay is described as follows: LTEA_HepaRG_NFKB1: Life Technologies and Expression Analysis (LTEA) Assay for Nuclear Factor Kappa B Subunit 1 (NFKB1) using HepaRG (AID 2283521). The gist of the method: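 Differentiated human HepaRG cells were exposed for 48 h in serum-free induction medium to eight concentrations (top 100 uM, half-log steps, 0.5% DMSO), in duplicate. NFKB1 mRNA was measured by TaqMan qRT-PCR, normalized to ACTB/GAPDH/POLR2A, and fitted bidirectionally against DMSO.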

Read-out in assay [3]: Protein phosphatase 2A (PPP2R4), PTPA (gene 5524)
In words: LTEA_HepaRG_PPP2R4: Life Technologies and Expression Analysis (LTEA) Assay for Protein phosphatase 2A (PPP2R4) using HepaRG (AID 2283522). The gist of the method:
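Differentiated HepaRG cells in serum-free induction medium were exposed in duplicate for 48 h to eight concentrations, top 100 uM with half-log dilutions, in 0.5% DMSO. PPP2R4 mRNA was quantified by TaqMan qRT-PCR, normalized to ACTB, GAPDH and POLR2A.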

Read-out in assay [4]: Phosphatase and tensin (PTEN), PTEN (gene 5728)
The assay is described as follows: LTEA_HepaRG_PTEN: Life Technologies and Expression Analysis (LTEA) Assay for Phosphatase and tensin (PTEN) using HepaRG (AID 2283523). A digest of the protocol:
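Differentiated human HepaRG cells, plated 48 h then switched to serum-free induction medium, were exposed in duplicate for 48 h to eight half-log concentrations up to 100 uM in 0.5% DMSO. PTEN mRNA measured by TaqMan qRT-PCR, normalized to ACTB/GAPDH/POLR2A, bidirectional fit versus DMSO.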

Read-out in assay [5]: solute carrier (SLC22A1), SLC22A1 (gene 6580)
In words: LTEA_HepaRG_SLC22A1: Life Technologies and Expression Analysis (LTEA) Assay for solute carrier (SLC22A1) using HepaRG (AID 2283524). A digest of the protocol: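 Human HepaRG cells were plated 48 h, switched to serum-free induction medium, then exposed in duplicate for 48 h to 8-point half-log series from 100 uM in 0.5% DMSO. SLC22A1 mRNA measured by qRT-PCR, normalized to ACTB/GAPDH/POLR2A, fitted bidirectionally versus DMSO.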

Read-out in assay [6]: Nuclear factor erythroid 2-related factor 2 (Homo sapiens) (UniProt Q16236)
The assay is described as follows: LTEA_HepaRG_NFE2L2: Life Technologies and Expression Analysis (LTEA) Assay for Nuclear factor erythroid 2-related factor 2 (NFE2L2) Transcription Factor using HepaRG (AID 2283527).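 Note: TaqMan qRT-PCR transcript level normalised to ACTB GAPDH and POLR2A housekeeping genes.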 The gist of the method: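 Differentiated human HepaRG cells in serum-free induction medium were exposed for 48 h to eight concentrations (top 100 uM, half-log dilutions, 0.5% DMSO), in duplicate. NFE2L2 mRNA was quantified by TaqMan qRT-PCR, normalized to ACTB, GAPDH and POLR2A, with bidirectional fitting versus DMSO.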

Read-out in assay [7]: succinate dehydrogenase complex iron sulfur subunit B (SDHB), SDHB (gene 6390)
In words: LTEA_HepaRG_SDHB: Life Technologies and Expression Analysis (LTEA) Assay for succinate dehydrogenase complex iron sulfur subunit B (SDHB) using HepaRG (AID 2283528). A digest of the protocol: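 HepaRG, 48 h exposure, 8-pt half-log series from 100 uM in 0.5% DMSO, duplicates. Readout: SDHB mRNA by Fluidigm qRT-PCR vs housekeeping genes; bidirectional fit relative to DMSO.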

Read-out in assay [8]: Signal transducer and activator of transcription 3 (Homo sapiens) (UniProt P40763)
In words: LTEA_HepaRG_STAT3: Life Technologies and Expression Analysis (LTEA) Assay for Signal transducer and activator of transcription (STAT3) using HepaRG (AID 2283529). The gist of the method:
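Differentiated human HepaRG cells in serum-free induction medium were exposed in duplicate for 48 h to eight half-log concentrations up to 100 uM in 0.5% DMSO. STAT3 mRNA was quantified by TaqMan qRT-PCR, normalized to ACTB, GAPDH and POLR2A, and fitted bidirectionally against DMSO.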

Read-out in assay [9]: solute carrier (SLCO1B1), SLCO1B1 (gene 10599)
The assay is described as follows: LTEA_HepaRG_SLCO1B1: Life Technologies and Expression Analysis (LTEA) Assay for solute carrier (SLCO1B1) using HepaRG (AID 2283530). A digest of the protocol: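 SLCO1B1 transcript levels were quantified by TaqMan qRT-PCR using three housekeeping genes for normalization. This followed 48 h chemical exposure (100 uM top, half-log, 8 points, 0.5% DMSO) of HepaRG liver cells, with gain or loss fitted relative to DMSO.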

Read-out in assay [10]: sulfotransferase 2A1 (SULT2A1), SULT2A1 (gene 6822)
The assay is described as follows: LTEA_HepaRG_SULT2A1: Life Technologies and Expression Analysis (LTEA) Assay for sulfotransferase 2A1 (SULT2A1) using HepaRG (AID 2283531). A digest of the protocol:
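Expression change of SULT2A1, by qRT-PCR with three housekeeping-gene normalization, was scored bidirectionally versus DMSO. Cells: differentiated HepaRG, dosed in duplicate for 48 h across 8 points, highest 100 µM, half-log dilution, 0.5% DMSO.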

Read-out in assay [11]: Transforming Growth Factor (TGFA), TGFA (gene 7039)
In words: LTEA_HepaRG_TGFA: Life Technologies and Expression Analysis (LTEA) Assay for Transforming Growth Factor (TGFA) using HepaRG (AID 2283532). A digest of the protocol:
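Differentiated human HepaRG cells, plated 48 h then switched to serum-free induction medium, were exposed in duplicate for 48 h to 8-point half-log series from 100 uM in 0.5% DMSO. TGFA mRNA measured by qRT-PCR, normalized to ACTB/GAPDH/POLR2A, bidirectional fit versus DMSO.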

Read-out in assay [12]: Transforming Growth Factor (TGFB1), TGFB1 (gene 7040)
In words: LTEA_HepaRG_TGFB1: Life Technologies and Expression Analysis (LTEA) Assay for Transforming Growth Factor (TGFB1) Transporter using HepaRG (AID 2283533). The gist of the method: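 TGFB1 transcript measured by qRT-PCR with normalisation to three housekeeping genes (ACTB, GAPDH, POLR2A); human HepaRG line treated in duplicate for 48 hr with an 8-point series topping at 100 uM, 0.5% DMSO vehicle, bidirectionally fitted.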

Read-out in the next assay: TIMP1, TIMP1 (gene 7076)
The assay is described as follows: LTEA_HepaRG_TIMP1: Life Technologies and Expression Analysis (LTEA) Assay for TIMP1 using HepaRG (AID 2283534).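 For outcome: TaqMan qRT-PCR signal normalized to ACTB GAPDH and POLR2A housekeeping genes.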 The gist of the method: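 Bidirectional change in TIMP1 transcript versus 0.5% DMSO, measured by TaqMan qRT-PCR with three housekeeping genes for normalization. HepaRG human liver cells dosed 48 h in duplicate, top concentration 100 uM with half-log dilutions.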

Read-out in assay [13]: Tumor necrosis factor receptor 1 (TNFRSF1A), TNFRSF1A (gene 7132)
In words: LTEA_HepaRG_TNFRSF1A: Life Technologies and Expression Analysis (LTEA) Assay for Tumor necrosis factor receptor 1 (TNFRSF1A) using HepaRG (AID 2283535). A digest of the protocol:
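mRNA measured by qRT-PCR (TaqMan, Fluidigm arrays) against ACTB/GAPDH/POLR2A housekeepers after 48 h chemical exposure of HepaRG cells. Top concentration 100 uM, half-log 8-point series, duplicates; vehicle 0.5% DMSO, both fit directions.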

Read-out in assay [14]: Thyroid Hormone Responsive (THRSP), THRSP (gene 7069)
The assay is described as follows: LTEA_HepaRG_THRSP: Life Technologies and Expression Analysis (LTEA) Assay for Thyroid Hormone Responsive (THRSP) using HepaRG (AID 2283536). A digest of the protocol: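 Differentiated human HepaRG cells were exposed in duplicate for 48 h in serum-free induction medium to eight concentrations (top 100 uM, half-log steps, 0.5% DMSO). Expression was quantified by TaqMan qRT-PCR, normalized to ACTB, GAPDH and POLR2A, with bidirectional fitting against DMSO.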

Read-out in assay [15]: Cellular tumor antigen p53 (Homo sapiens) (UniProt P04637)
In words: LTEA_HepaRG_TP53: Life Technologies and Expression Analysis (LTEA) Assay for Tumor Protein P53 (TP53) using HepaRG (AID 2283537). The gist of the method: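 HepaRG, 48 h exposure, top 100 uM, half-log 8-point, 0.5% DMSO vehicle, duplicates. Read: TP53 mRNA by TaqMan qRT-PCR, normalised to ACTB/GAPDH/POLR2A; bidirectional fit vs DMSO.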

Read-out in assay [16]: UDP glucuronosyltransferase (UGT1A1), UGT1A1 (gene 54658)
The assay is described as follows: LTEA_HepaRG_UGT1A1: Life Technologies and Expression Analysis (LTEA) Assay for UDP glucuronosyltransferase (UGT1A1) using HepaRG (AID 2283538). A digest of the protocol: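 Differentiated human HepaRG cells in serum-free induction medium were exposed in duplicate for 48 h to eight half-log concentrations up to 100 uM in 0.5% DMSO. UGT1A1 mRNA was quantified by TaqMan qRT-PCR, normalized to ACTB, GAPDH and POLR2A, and fitted bidirectionally against DMSO.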

Read-out in assay [17]: UDP glucuronosyltransferase (UGT1A6), UGT1A6 (gene 54578)
The assay is described as follows: LTEA_HepaRG_UGT1A6: Life Technologies and Expression Analysis (LTEA) Assay for UDP glucuronosyltransferase (UGT1A6) using HepaRG (AID 2283539). A digest of the protocol:
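Expression was quantified by TaqMan qRT-PCR on Fluidigm arrays with ACTB/GAPDH/POLR2A normalization and bidirectional fitting against 0.5% DMSO. HepaRG cells (~100,000/well) were treated in duplicate for 48 h at eight half-log concentrations up to 100 uM in serum-free induction medium.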

Read-out in assay [18]: Pyruvate Dehydrogenase Kinase 4 (PDK4), PDK4 (gene 5166)
In words: LTEA_HepaRG_PDK4: Life Technologies and Expression Analysis (LTEA) Assay for Pyruvate Dehydrogenase Kinase 4 (PDK4) using HepaRG (AID 2283525). A digest of the protocol: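 Differentiated human HepaRG cells, pre-cultured 48 h, were exposed in duplicate for 48 h in serum-free induction medium to eight half-log concentrations up to 100 uM in 0.5% DMSO. PDK4 mRNA was quantified by qRT-PCR, normalized to ACTB, GAPDH and POLR2A, bidirectional fitting versus DMSO.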

Read-out in assay [19]: NAD(P)H dehydrogenase [quinone] 1 (NQO1), NQO1 (gene 1728)
The assay is described as follows: LTEA_HepaRG_NQO1: Life Technologies and Expression Analysis (LTEA) Assay for NAD(P)H dehydrogenase [quinone] 1 (NQO1) using HepaRG (AID 2283526). The gist of the method: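 Differentiated HepaRG cells, plated 48 h and then switched to serum-free induction medium, were exposed in duplicate for 48 h to 8-point half-log concentrations up to 100 uM in 0.5% DMSO. mRNA measured by qRT-PCR, normalized to ACTB, GAPDH, POLR2A; bidirectional fit versus DMSO.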

The source made the active and inactive calls. Rule for the calls: active = hit-call score of the fitted dose curve at least 0.9, where 1 is the maximum; inactive = score below 0.9.

Broadly, the AC50 is the midpoint of the concentration-response curve, whichever way the signal moves.

Cellular tumor antigen p53 (Homo sapiens), sequence (P04637 whole entry, looked up): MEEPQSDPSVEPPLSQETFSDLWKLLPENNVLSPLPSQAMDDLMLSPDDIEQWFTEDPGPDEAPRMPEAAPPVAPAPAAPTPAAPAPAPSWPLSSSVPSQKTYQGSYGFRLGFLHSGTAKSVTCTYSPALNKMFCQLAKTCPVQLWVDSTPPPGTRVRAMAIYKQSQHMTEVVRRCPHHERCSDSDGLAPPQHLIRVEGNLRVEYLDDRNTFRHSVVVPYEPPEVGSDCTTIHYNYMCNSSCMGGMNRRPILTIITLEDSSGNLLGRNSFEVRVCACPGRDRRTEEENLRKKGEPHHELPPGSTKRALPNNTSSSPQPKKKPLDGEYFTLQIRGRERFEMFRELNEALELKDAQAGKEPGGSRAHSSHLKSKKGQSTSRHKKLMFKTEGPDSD
Nuclear factor erythroid 2-related factor 2 (Homo sapiens), sequence (Q16236 whole entry, looked up): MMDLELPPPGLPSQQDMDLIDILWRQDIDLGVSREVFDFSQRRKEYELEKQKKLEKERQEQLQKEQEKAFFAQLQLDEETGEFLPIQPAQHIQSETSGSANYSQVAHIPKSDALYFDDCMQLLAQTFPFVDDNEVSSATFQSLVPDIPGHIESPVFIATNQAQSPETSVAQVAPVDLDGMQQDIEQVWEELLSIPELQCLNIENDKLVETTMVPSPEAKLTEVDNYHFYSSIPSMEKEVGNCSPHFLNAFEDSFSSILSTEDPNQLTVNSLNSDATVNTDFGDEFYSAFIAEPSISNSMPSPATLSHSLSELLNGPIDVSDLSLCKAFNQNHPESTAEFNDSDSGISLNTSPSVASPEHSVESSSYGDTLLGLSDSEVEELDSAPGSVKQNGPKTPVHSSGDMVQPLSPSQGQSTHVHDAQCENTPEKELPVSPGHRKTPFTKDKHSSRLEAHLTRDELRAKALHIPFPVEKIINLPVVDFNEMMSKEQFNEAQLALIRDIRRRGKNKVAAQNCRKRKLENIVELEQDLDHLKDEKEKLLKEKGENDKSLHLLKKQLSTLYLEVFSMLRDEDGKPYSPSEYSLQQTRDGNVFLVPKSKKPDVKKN
Nuclear factor NF-kappa-B p105 subunit (Homo sapiens), sequence (P19838 whole entry, looked up): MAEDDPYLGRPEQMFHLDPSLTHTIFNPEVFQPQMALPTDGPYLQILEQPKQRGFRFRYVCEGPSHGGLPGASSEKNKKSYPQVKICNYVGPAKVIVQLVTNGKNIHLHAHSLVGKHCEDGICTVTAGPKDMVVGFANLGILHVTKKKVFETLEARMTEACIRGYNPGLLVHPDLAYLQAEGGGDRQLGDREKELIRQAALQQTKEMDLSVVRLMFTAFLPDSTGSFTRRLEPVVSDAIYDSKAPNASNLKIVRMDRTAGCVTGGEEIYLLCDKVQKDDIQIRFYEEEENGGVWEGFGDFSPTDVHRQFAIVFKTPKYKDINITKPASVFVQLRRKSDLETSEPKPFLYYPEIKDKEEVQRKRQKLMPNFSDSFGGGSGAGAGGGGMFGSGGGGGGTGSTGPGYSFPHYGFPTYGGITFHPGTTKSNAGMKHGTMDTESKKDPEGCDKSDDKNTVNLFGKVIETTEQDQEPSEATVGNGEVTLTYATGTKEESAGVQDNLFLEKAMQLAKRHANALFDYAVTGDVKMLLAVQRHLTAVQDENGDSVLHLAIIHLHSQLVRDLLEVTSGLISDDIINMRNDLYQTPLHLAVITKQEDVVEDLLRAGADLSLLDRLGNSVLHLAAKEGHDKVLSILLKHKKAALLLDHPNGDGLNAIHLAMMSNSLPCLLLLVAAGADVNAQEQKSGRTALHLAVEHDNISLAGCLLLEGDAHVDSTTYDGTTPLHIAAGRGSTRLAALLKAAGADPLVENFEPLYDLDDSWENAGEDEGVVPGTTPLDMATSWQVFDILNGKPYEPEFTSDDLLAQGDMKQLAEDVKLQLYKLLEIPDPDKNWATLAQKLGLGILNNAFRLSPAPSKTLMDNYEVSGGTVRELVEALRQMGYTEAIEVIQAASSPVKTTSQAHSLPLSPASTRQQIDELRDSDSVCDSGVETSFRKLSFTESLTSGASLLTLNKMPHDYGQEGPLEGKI
Signal transducer and activator of transcription 3 (Homo sapiens), sequence (P40763 whole entry, looked up): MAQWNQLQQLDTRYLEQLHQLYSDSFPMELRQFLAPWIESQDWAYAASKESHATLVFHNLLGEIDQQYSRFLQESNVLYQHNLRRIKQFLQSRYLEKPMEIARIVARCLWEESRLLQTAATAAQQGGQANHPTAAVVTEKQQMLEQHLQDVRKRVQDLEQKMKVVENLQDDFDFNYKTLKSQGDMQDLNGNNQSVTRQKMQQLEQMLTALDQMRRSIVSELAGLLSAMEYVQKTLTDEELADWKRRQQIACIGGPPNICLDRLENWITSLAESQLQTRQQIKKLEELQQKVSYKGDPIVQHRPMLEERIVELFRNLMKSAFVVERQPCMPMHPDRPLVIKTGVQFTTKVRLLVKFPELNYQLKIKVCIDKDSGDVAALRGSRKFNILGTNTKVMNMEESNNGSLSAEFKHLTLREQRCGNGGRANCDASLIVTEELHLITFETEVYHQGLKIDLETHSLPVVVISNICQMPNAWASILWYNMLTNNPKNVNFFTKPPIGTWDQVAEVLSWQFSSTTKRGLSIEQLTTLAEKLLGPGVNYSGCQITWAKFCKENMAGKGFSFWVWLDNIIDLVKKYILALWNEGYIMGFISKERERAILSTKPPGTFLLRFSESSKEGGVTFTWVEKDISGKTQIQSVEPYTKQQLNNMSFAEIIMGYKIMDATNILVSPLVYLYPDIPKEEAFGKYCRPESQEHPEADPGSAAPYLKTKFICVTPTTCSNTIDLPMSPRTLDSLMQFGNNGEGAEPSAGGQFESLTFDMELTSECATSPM

Turning to `O=c1[nH]sc2ccccc12`, the compound was called inactive in assay [1], in assay [2], in assay [3], in [4], in assay [5] and in assay [6]. In addition, the compound was called inactive in assay [7], in [8], in assay [9], in [10], in [11] and in [12]. Also, the outcome was “inactive” with TIMP1, TIMP1 (gene 7076); “inactive” in assay [13]; “inactive” in assay [14]; “inactive” in assay [15]; “inactive” in assay [16]; “inactive” in assay [17].

Turning to `Cc1cc2c(cc1C(F)(F)F)N(C(=O)Nc1ccc(Oc3cccnc3C)nc1)CC2`, the compound was called inactive in assay [1], in assay [2], in assay [3], in assay [4], in assay [6] and in [7]. Also, the outcome in assay [9], in assay [10], in assay [11], in assay [12] and in [14] was inactive. For the same compound, the half-maximal activity concentration (AC50) in assay [5] was 30.1 µM (active); with TIMP1, TIMP1 (gene 7076), 83 µM (active); in [13] it was 73.6 µM (active); in assay [15] it was 75 µM (active); in [16], 81.4 µM (active); in assay [17], 76.1 µM (active).

For `CCCCCCCCCCCCO`, the result in assay [1], in [3], in assay [4], in assay [5], in assay [18] and in [19] was inactive. Also, the call in assay [6], in assay [7], in assay [9], in assay [10], in assay [11] and in [12] was inactive. The outcome with TIMP1, TIMP1 (gene 7076) was “inactive”; in assay [13] it was “inactive”; in assay [14], “inactive”; in assay [15], “inactive”; in assay [16], “inactive”; in assay [17], “inactive”.

Source of the values: PubChem BioAssay (EPA / NIEHS).
